# Source: PubChem BioAssay AID1159580 (chemical genetic matrix, 2015)
# The campaign covered roughly 5,500 compounds. About 2,000 (36%) were called active. Roughly 18% stayed inconclusive and do not appear here. Some of the results follow. A number with no mark means an inactive call. No stated cut-off is given here; in the data, active means normalized growth mostly below about 0.91 (no sharp cut-off); inconclusive means no clear call, values can overlap the other calls; inactive means mostly above about 0.92.
# Assay: chemical genetic growth profiling, strain panel (AID 1159580);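 further: tested at 20 µM; growth read once vehicle control cultures reached saturation at 30 °C; 1 = growth at the plate median or of vehicle wells; lower values mean less growth of the strain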
# Settings: S. cerevisiae deletion strains, growth OD
smiles,measurement,setting,value
N=C(N)c1ccc(OCCCCCOc2ccc(C(=N)N)cc2)cc1,normalized growth,"locus YAL013W, strain DEP1, hits give low values",1
same,normalized growth,"locus YAL021C, strain ccr4, hits give low values",0.908
same,normalized growth,"locus YAL026C, strain drs2, hits give low values",0.951
same,normalized growth,"locus YAL030W, strain snc1, hits give low values",0.935
same,normalized growth,"locus YBL061C, strain skt5, hits give low values",0.966
same,normalized growth,"locus YBR009C, strain hhf1, hits give low values",0.952
same,normalized growth,"locus YBR021W, strain FUR4, hits give low values",1.07
same,normalized growth,"locus YBR023C, strain chs3, hits give low values",0.986
same,normalized growth,"locus YBR171W, strain sec66, hits give low values",0.946
same,normalized growth,"locus YBR229C, strain ROT2, hits give low values",0.978
same,normalized growth,"locus YBR231C, strain swc5, hits give low values",0.919
same,normalized growth,"locus YBR279W, strain paf1, hits give low values",0.93 (active)
same,normalized growth,"locus YCL011C, strain gbp2, hits give low values",0.945
same,normalized growth,"locus YCL016C, strain dcc1, hits give low values",0.939
same,normalized growth,"locus YCL029C, strain bik1, hits give low values",0.89 (active)
same,normalized growth,"locus YCL061C, strain MRC1, hits give low values",0.916 (active)
same,normalized growth,"locus YCL069W, strain vba3, hits give low values",0.963
same,normalized growth,"locus YCR088W, strain abp1, hits give low values",0.966
same,normalized growth,"locus YDL005C, strain med2, hits give low values",0.979
same,normalized growth,"locus YDL035C, strain GPR1, hits give low values",0.901
same,normalized growth,"locus YDL040C, strain nat1, hits give low values",0.965
same,normalized growth,"locus YDL074C, strain BRE1, hits give low values",0.942
same,normalized growth,"locus YDL101C, strain DUN1, hits give low values",0.989
same,normalized growth,"locus YDL134C, strain PPH21, hits give low values",0.955
same,normalized growth,"locus YDL185W, strain tfp1, hits give low values",0.964
same,normalized growth,"locus YDL192W, strain arf1, hits give low values",0.933
same,normalized growth,"locus YDR001C, strain nth1, hits give low values",0.974
same,normalized growth,"locus YDR069C, strain doa4, hits give low values",1
same,normalized growth,"locus YDR101C, strain arx1, hits give low values",0.875 (active)
same,normalized growth,"locus YDR137W, strain rgp1, hits give low values",1
same,normalized growth,"locus YDR150W, strain NUM1, hits give low values",0.989
same,normalized growth,"locus YDR159W, strain sac3, hits give low values",0.85 (active)
same,normalized growth,"locus YDR162C, strain NBP2, hits give low values",0.941
same,normalized growth,"locus YDR195W, strain ref2",0.968
same,normalized growth,"locus YDR297W, strain sur2, hits give low values",0.958
same,normalized growth,"locus YDR318W, strain mcm21, hits give low values",0.878 (active)
same,normalized growth,"locus YDR334W, strain swr1, hits give low values",0.958
same,normalized growth,"locus YDR335W, strain msn5, hits give low values",0.977
same,normalized growth,"locus YDR388W, hits give low values",0.938
same,normalized growth,"locus YDR392W, strain spt3, hits give low values",0.808
same,normalized growth,"locus YDR502C, strain sam2, hits give low values",0.907 (active)
same,normalized growth,"locus YEL003W, strain gim4, hits give low values",0.929
same,normalized growth,"locus YEL037C, strain rad23, hits give low values",0.945
same,normalized growth,"locus YEL061C, strain CIN8 (second series), hits give low values",0.945
same,normalized growth,"locus YEL061C, strain CIN8, hits give low values",0.965
same,normalized growth,"locus YER015W, strain faa2, hits give low values",0.922 (active)
same,normalized growth,"locus YER016W, strain bim1, hits give low values",0.963
same,normalized growth,"locus YER110C, hits give low values",0.95
same,normalized growth,"locus YER111C, strain swi4, hits give low values",0.967
same,normalized growth,"locus YER155C, strain BEM2 (second series), hits give low values",0.874
same,normalized growth,"locus YER155C, strain BEM2, hits give low values",0.986
same,normalized growth,"locus YER167W, strain BCK2, hits give low values",0.915
same,normalized growth,"locus YFR010W, strain ubp6, hits give low values",0.954
same,normalized growth,"locus YGL078C, strain dbp3, hits give low values",0.929
same,normalized growth,"locus YGL086W, strain mad1, hits give low values",0.874 (active)
same,normalized growth,"locus YGL167C, strain pmr1, hits give low values",0.974
same,normalized growth,"locus YGL173C, strain kem1, hits give low values",0.865 (active)
same,normalized growth,"locus YGL227W, strain vid30, hits give low values",0.984
same,normalized growth,"locus YGL240W, strain doc1, hits give low values",0.991
same,normalized growth,"locus YGL248W, strain PDE1, hits give low values",0.964
same,normalized growth,"locus YGL253W, strain hxk2, hits give low values",0.8 (active)
same,normalized growth,"locus YGR078C, strain PAC10, hits give low values",0.947
same,normalized growth,"locus YGR135W, strain pre9, hits give low values",0.937
same,normalized growth,"locus YGR229C, strain SMI1, hits give low values",0.929
same,normalized growth,"locus YGR252W, strain gcn5, hits give low values",0.819
same,normalized growth,"locus YHR013C, strain ard1, hits give low values",1.09
same,normalized growth,"locus YHR027C, strain rpn1, hits give low values",0.946
same,normalized growth,"locus YHR030C, strain SLT2, hits give low values",0.974
same,normalized growth,"locus YHR079C, strain IRE1 (second series), hits give low values",0.888 (active)
same,normalized growth,"locus YHR094C, strain hxt1, hits give low values",0.94
same,normalized growth,"locus YHR129C, strain ARP1, hits give low values",0.968
same,normalized growth,"locus YHR142W, strain chs7, hits give low values",0.972
same,normalized growth,"locus YHR200W, strain rpn10, hits give low values",0.871 (active)
same,normalized growth,"locus YIL066C, strain RNR3, hits give low values",0.917
same,normalized growth,"locus YIL073C, strain SPO22, hits give low values",0.675
same,normalized growth,"locus YIL125W, strain kgd1, hits give low values",0.903 (active)
same,normalized growth,"locus YIR030C, strain dcg1, hits give low values",0.93
same,normalized growth,"locus YJL092W, strain hpr5, hits give low values",0.919
same,normalized growth,"locus YJL095W, strain BCK1 (second series), hits give low values",0.959
same,normalized growth,"locus YJL095W, strain BCK1, hits give low values",0.892
same,normalized growth,"locus YJL115W, strain asf1, hits give low values",0.923
same,normalized growth,"locus YJL129C, strain trk1, hits give low values",0.995
same,normalized growth,"locus YJL134W, strain LCB3, hits give low values",0.967
same,normalized growth,"locus YJL154C, strain vps35, hits give low values",0.989
same,normalized growth,"locus YJL164C, strain tpk1, hits give low values",0.974
same,normalized growth,"locus YJL166W, strain qcr8, hits give low values",0.978
same,normalized growth,"locus YJL168C, strain set2, hits give low values",0.925 (active)
same,normalized growth,"locus YJL187C, strain SWE1 (second series), hits give low values",0.929
